Tau ThT inhib: qHTS for Inhibitors of Tau Fibril Formation, Thioflavin T Binding; actives 2.1% (n = 270,000); Potency, µM (doses to about 57.4 µM), for inactives: at the highest dose activity, negative = inhibition, actives largely listed as inhibitors; recombinant tau K18 P301L, heparin-induced fibrillization, ThT fluorescence; AID 1460, 2008; Microtubule-associated protein tau (Homo sapiens), P10636; note: potency is the fitted concentration of half-maximal effect; nearly all actives have a fitted effect of over 55% in size
Target sequence (P10636 561-689 P618L limits assumed): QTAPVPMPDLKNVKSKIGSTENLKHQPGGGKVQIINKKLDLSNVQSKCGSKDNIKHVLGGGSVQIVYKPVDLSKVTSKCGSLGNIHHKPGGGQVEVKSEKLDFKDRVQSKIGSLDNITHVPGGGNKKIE
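Aggregation was driven by heparin (20 uM final) acting on recombinant tau […] bearing P301L in 100 mM sodium acetate pH 7; fibrils were detected with Thioflavin T.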
Sfp PPTase inh: qHTS Assay for Inhibitors of Bacillus subtilis Sfp phosphopantetheinyl transferase (PPTase) | 4'-phosphopantetheinyl transferase ffp (Bacillus subtilis), Q9F4F7 | Biochemical Sfp PPTase activity, qHTS | Potency, µM, inactives show largest response in the series, negative = inhibition, usual class: inhibitors | AID 1490, 2009 | actives 3.5% (n = 310,000);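 note: the enzyme is Sfp with the accession as filed and its product quenches rhodamine fluorescence; potency is the fitted concentration of half-maximal effect; 0% = enzyme reaction without inhibitor and -100% = no enzyme wells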
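Compounds were incubated with enzyme (final 15 nM) for 15 min at room temperature before substrate addition started the reaction. Fluorescence at 525 nm excitation, 598 nm emission was recorded immediately and after 30 minutes.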
Tau fluor counter: Counterscreen qHTS for Inhibitors of Tau Fibril Formation, Fluorescence Polarization. tau K18 P301L Alexa594 fluorescence, heparin fibrillization. AID 1463, 2008. Potency, µM (titrated, usually from 57.7 µM), for inactives: top-dose activity change, negative = decrease. actives 0.93% (n = 280,000); note: potency is the fitted concentration of half-maximal effect; nearly all actives have a fitted effect of over 55% in size
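Human tau K18 P301L (15 uM unlabeled, 0.24 uM Alexa 594-labeled) in 100 mM sodium acetate pH 7 with 20 uM heparin, 6 hr at 37 C. ThT 30 uM added, 1 hr ambient; Alexa 594 FP and total fluorescence read at 555/632 nm.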
G9a inh: qHTS Assay for Inhibitors of Histone Lysine Methyltransferase G9a; G9a H3K9 monomethylation, AlphaScreen, 2 h; Potency, µM (series often up to 102 µM), for the others: at the highest dose activity, negative = inhibition, usual class: inhibitors; actives 8.8% (n = 350,000); AID 504332, 2011; note: potency is the fitted concentration of half-maximal effect; nearly all actives have a fitted effect of over 75% in size
Target sequence (Q96KQ7 913-1193 limits assumed): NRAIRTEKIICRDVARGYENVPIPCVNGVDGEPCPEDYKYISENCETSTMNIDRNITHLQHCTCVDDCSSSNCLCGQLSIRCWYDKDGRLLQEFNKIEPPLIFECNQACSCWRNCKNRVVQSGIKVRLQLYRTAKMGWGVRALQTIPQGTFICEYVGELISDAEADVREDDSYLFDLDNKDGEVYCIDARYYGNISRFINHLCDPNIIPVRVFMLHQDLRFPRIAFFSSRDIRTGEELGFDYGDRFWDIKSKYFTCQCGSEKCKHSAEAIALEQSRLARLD
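G9a (20 nM) preincubated 15 min RT with compounds, then 500 nM biotinylated H3K9 peptide and 20 uM SAM added; 2 h RT reaction. Monomethyl-H3K9 product detected by AlphaScreen with anti-H3K9me1 antibody, streptavidin donor and anti-rabbit IgG acceptor beads.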
Tau FP inhib: qHTS for Inhibitors of Tau Fibril Formation, Fluorescence Polarization | Microtubule-associated protein tau (Homo sapiens), P10636 | K18 P301L tau heparin fibrillization, Alexa594 FP, 6 h | Potency, µM (doses to about 57.7 µM), without a hit: at the highest dose activity, negative = inhibition, most hits filed as inhibitors | actives 0.39% (n = 280,000) | AID 1468, 2008; note: potency is the fitted concentration of half-maximal effect; nearly all actives have a fitted effect of over 55% in size
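FP of Alexa 594-tau after heparin (20 uM) induction. Substrate: human K18 P301L, 15 uM unlabeled, 0.24 uM labeled. Buffer 100 mM sodium acetate pH 7. 6 hr, 37 C.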
Coupling enz: qHTS Assay for Inhibitors of Fructose-1,6-bisphosphate Aldolase from Giardia Lamblia: Coupling assay counterscreen; coupling enzyme system counterscreen, AmpLite Red fluorescence; activity change, negative = inhibition, % at 58.2 µM, hits read low; actives 0.67% (n = 290,000); AID 2472, 2010; in the data active = activity change below about -30%
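First, compound is pin-transferred into glyceraldehyde-3-phosphate coupling-enzyme reagent at 57.5 uM final and held 10 min at RT. Next, substrate, coupling system and AmpLite Red are added. After 20 min RT, fluorescence (525/598 nm) is read.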
Starred values were filed as active, the others as inactive; ? = inconclusive; . = no result given; [ ] = another dose, or the depositor's remark. An excerpt weighted towards active compounds, which were near 11% of everything screened. Unless noted, calls come from the whole dose curve; as a rule, active = well fitted curve in the direction sought with a large enough effect; inconclusive = small, poorly fitted or top-dose-only effect, or another doubt; inactive = no such curve, though single readings can be large; an effect the other way counts as inactive or inconclusive. Unless noted, % is set by controls: 0 for no effect and ±100 for the full control effect.

SMILES	Tau ThT inhib	Sfp PPTase inh	Tau fluor counter	G9a inh	Tau FP inhib	Coupling enz
Cc1[nH]nc2c1C(c1ccc(-c3ccc(Cl)cc3)o1)C(C#N)=C(N)O2 (stereo not drawn)	10µM*	-18.4%	?	79.4µM*	-8.7%	0.9
Cc1cc(C)cc(-n2c(C)cc(C=C(C#N)C#N)c2C)c1	?	15.1%	-4.3%	11.8%[12.7 µM]	-10.7%	2.3
Cc1ccc(-c2nn(-c3ccccc3)cc2C2SCC(=O)N2Cc2ccccc2)o1 (stereo not drawn)	-12.1%	22.4µM*	6.0%	10µM*	-4.1%	-2.3
Cc1cccc(NC(=S)NN2CCN(C)CC2)c1C	-1.2%	-4.9%	-3.1%	28.9%[59 µM]	-7.9%	3.9
O=c1cc(O)cc(/C=C/c2ccc(O)c(O)c2)o1	?	.	?	3.98µM*	2.9%	.
CCc1c(C)nc2nc(-c3ccccc3)nn2c1NCc1ccc(C)cc1	?	.	-10.9%	-7.9%[59 µM]	-0.8%	.
O=C(Nc1ccc([N+](=O)[O-])cc1)Nc1ccc2[nH]c(=O)[nH]c2c1	8.91µM*	-4.1%	8.91µM*[quencher]	.	23.2%	-4.3
COc1ccc(C(=O)/C=C/c2cc(C(=O)O)cc3c2OCOC3)c(O)c1	?	-16.8%	-2.4%	?	-14.1%	-0.5
CC(C)(C)c1cc(CSC(=S)NC2CCS(=O)(=O)C2)c(Br)c(C(C)(C)C)c1 (stereo not drawn)	-10.1%	31.1%	-22.1%	?	?	-6.7
CCOC(=O)COc1ccc(CC)cc1C(=O)c1ccn2nc(-c3ccc(F)cc3)cc2n1	6.7%	.	-2.5%	10.3%[59 µM]	-3.2%	.
Cc1cccc(NC(c2ccc(O)cc2)c2ccc3ccc(C)nc3c2O)n1 (stereo not drawn)	?	?	-14.7%	4.47µM*	3.1%	-7.9
O=C(CCl)Nc1cc2[nH]c(=O)[nH]c2cc1Br	?	-18.2%	-13.5%	50.1µM*	6.1%	-8.2
O=C(CSc1nnc(COc2ccccc2)n1Cc1ccco1)c1ccc(F)cc1	-15.7%	56.2µM*	-10.3%	28.2µM*	7.5%	-0.7
FC(F)(F)c1ccccc1-n1c(-c2ccco2)n[nH]c1=S	.	11.3%	.	15.8µM*	.	0.3
COc1cccc(OC)c1OCCCCCc1c(C)n[nH]c1C	?	7.0%	-21.4%	50.1µM*	2.5%	3.6
Cc1ccc(C(=O)N2CCN(c3ccc(NC(=O)c4cc(C)cc(C)c4)cc3)CC2)cc1	.	1.6%	.	-5.9%[0.501 µM]	.	.
O=C1C(=O)c2ccccc2C(O)=C1CCCCl	?	-26.5%	-14.5%	.	-9.5%	-50.4*
Cc1ccc(N/N=C2\CC(=O)c3ccccc32)cc1Cl	7.08µM*	-14.5%	?	.	?	-18.3
Cc1ccc(NCC(=O)N/N=C/c2ccncc2)cc1	6.5%	5.0%	5.9%	3.8%	1.0%	0.5
O=c1oc2cc(O)ccc2c2oc3cc(O)ccc3c12	?	-18.8%	25.1µM*[quencher]	1.4%	-2.7%	-0.9
COc1ccc2ccccc2c1CN(C)Cc1ccccc1	.	15.0%	.	-7.3%[0.501 µM]	.	-2.2
CC(NC(=O)CN1CCc2ccccc21)c1ccccc1 (stereo not drawn)	-7.3%	17.4%	-14.7%	25.1µM*	3.3%	-0.5
